# Data reported in PubChem BioAssay (NCI).
# About 79,000 compounds went through this panel and 15% of them were active in at least one assay; those are over-represented in the sample as a whole. Unmarked numbers belong to inactive results. Active and inactive are the calls of the source. Rule as the data show it: active = growth inhibition above about 70%; inactive = the rest.
# Assays:
# [1] = NCI Yeast Anticancer Drug Screen. Data for the rad52 strain (AID 147);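 also: 0% = growth of vehicle-treated control cultures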; conditions: S. cerevisiae rad52 mutant growth inhibition, active compounds read high
# Procedure, shortened: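 Screen used a yeast mutant impaired in DNA repair. After compound exposure, growth was measured. Values reflect inhibition compared with vehicle-treated cells.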
# [2] = NCI Yeast Anticancer Drug Screen. Data for the wt1 strain (AID 149);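 also: 0% = growth of vehicle-treated wt1 cultures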; conditions: S. cerevisiae wt1 strain (SPY 50644) growth inhibition, active compounds read high
# Procedure, shortened: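 Readout: yeast growth inhibition, normalised to vehicle controls, in the wt1 strain exposed to test compounds.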
# [3] = NCI Yeast Anticancer Drug Screen. Data for the mgt1 strain (AID 153); conditions: S. cerevisiae mgt1 mutant growth inhibition, active compounds read high
# Procedure, shortened: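 Genetically defined yeast (mgt1) treated with compound; inhibition of growth expressed against vehicle-treated controls.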
# [4] = NCI Yeast Anticancer Drug Screen. Data for the rad50 strain (AID 155);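 also: 0% = growth of vehicle-only cultures of the same strain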; conditions: S. cerevisiae rad50 strain growth inhibition, active compounds read high
# Procedure, shortened: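 Compounds were tested on a yeast strain with an engineered DNA damage repair alteration; the reported value is growth inhibition normalised to vehicle treatment.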
# [5] = NCI Yeast Anticancer Drug Screen. Data for the mec2-1 strain (AID 157); conditions: S. cerevisiae mec2-1 strain, active compounds read high
# Procedure, shortened: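 Readout is yeast growth inhibition, normalised to vehicle-treated controls, in the mec2-1 strain exposed to compound.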
# [6] = NCI Yeast Anticancer Drug Screen. Data for the rad14 strain (AID 159);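 also: 0% = growth of vehicle-treated control cultures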; conditions: S. cerevisiae rad14 strain growth inhibition, active compounds read high
# Procedure, shortened: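 Compound-treated yeast with a defined DNA-repair lesion; growth inhibition normalised to vehicle-treated cultures.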
# [7] = NCI Yeast Anticancer Drug Screen. Data for the sgs1 mgt1 strain (AID 161);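 also: 0% = growth of cultures given vehicle only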; conditions: S. cerevisiae sgs1 mgt1 strain, active compounds read high
# Procedure, shortened: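 Yeast cells carrying a defined DNA-repair defect were exposed to test compounds. Growth inhibition was measured relative to vehicle-treated controls.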
# [8] = NCI Yeast Anticancer Drug Screen. Data for the CLN2oe strain (AID 163);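 also: 0% = growth of vehicle-only control cultures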; conditions: S. cerevisiae CLN2oe strain, active compounds read high
# Procedure, shortened: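 Values reflect how much compound exposure reduced yeast growth, referenced to vehicle-exposed cells. Assay organism is a strain with a defined genetic change affecting cell-cycle control.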
# [9] = NCI Yeast Anticancer Drug Screen. Data for the cln2 rad14 strain (AID 165);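 also: 0% = growth equal to vehicle treated cultures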; conditions: S. cerevisiae cln2 rad14 strain, active compounds read high
# Procedure, shortened: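 Relative to vehicle controls, growth inhibition of compound-treated cln2 rad14 yeast was recorded.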
# [10] = NCI Yeast Anticancer Drug Screen. Data for the bub3 strain (AID 167); conditions: S. cerevisiae bub3 mutant strain, active compounds read high
# Procedure, shortened: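 Growth of a checkpoint-deficient yeast mutant is measured after compound exposure. Values represent inhibition relative to vehicle.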
# [11] = NCI Yeast Anticancer Drug Screen. Data for the wt2 strain (AID 169);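 also: 0% = growth of vehicle-treated yeast cultures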; conditions: S. cerevisiae wt2 strain growth inhibition, active compounds read high
# Procedure, shortened: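 Values express reduction in yeast growth under compound treatment, referenced to vehicle-treated cells.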
# [12] = NCI Yeast Anticancer Drug Screen. Data for the mlh1 strain (AID 171);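 also: 0% = growth of vehicle-treated control cultures of the same strain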; conditions: S. cerevisiae mlh1 strain growth inhibition, active compounds read high
# Procedure, shortened: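 Steps: expose the defined-mutant yeast strain to compound; expose a parallel culture to vehicle; measure growth; express compound effect as inhibition relative to the vehicle culture.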
# [13] = NCI Yeast Anticancer Drug Screen. Data for the mlh1 rad18 strain (AID 175); conditions: S. cerevisiae mlh1 rad18 strain growth inhibition, active compounds read high
# Procedure, shortened: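 Test agents were incubated with a yeast strain of defined genotype (DNA damage repair defect). Inhibition of growth was derived by comparison with vehicle-exposed cultures.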
# [14] = NCI Yeast Anticancer Drug Screen. Data for the sgs1 strain (AID 173);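 also: 0% = growth of vehicle-only control cultures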; conditions: S. cerevisiae sgs1 mutant, active compounds read high
# Procedure, shortened: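 Treat defined-mutant yeast with compound; measure growth; calculate inhibition relative to vehicle-treated cells.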
# [15] = NCI Yeast Anticancer Drug Screen. Data for the rad18 strain (AID 177); conditions: S. cerevisiae rad18 mutant growth inhibition, active compounds read high
# Procedure, shortened: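 A genetically defined yeast mutant impaired in DNA damage repair was treated with test compounds, then its growth was measured against cultures receiving vehicle alone.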
# [16] = NCI Yeast Anticancer Drug Screen. Data for the rad50EPP+ strain (AID 151);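 also: 0% = growth of vehicle-treated control cultures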; conditions: S. cerevisiae rad50 mutant strain, active compounds read high
# Procedure, shortened: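 Exposing the rad50EPP+ strain to each compound, growth was compared with vehicle-only cultures to give inhibition.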
# [17] = at 5.0 µM (retest, dose inferred, filed as 0.5)
# [18] = at 50.0 µM (retest, dose inferred, filed as 5.0)
structure (smiles),measurement,setting,value
COC(=O)C1=C(C)NC(C)=C(C(=O)OC)C1c1cccc(/[N+]([O-])=C/c2ccccc2)c1,growth inhibition,[1]; at 1.2 µM,1%
same,growth inhibition,[1]; at 3.7 µM,2%
same,growth inhibition,[1]; at 11.0 µM,9%
same,growth inhibition,[1]; at 33.0 µM,23%
same,growth inhibition,[1]; at 100.0 µM,90% (active)
same,growth inhibition,[2]; at 1.2 µM,2%
same,growth inhibition,[2]; at 3.7 µM,4%
same,growth inhibition,[2]; at 11.0 µM,8%
same,growth inhibition,[2]; at 33.0 µM,18%
same,growth inhibition,[2]; at 100.0 µM,50%
same,growth inhibition,[3]; at 1.2 µM,1%
same,growth inhibition,[3]; at 3.7 µM,4%
same,growth inhibition,[3]; at 11.0 µM,13%
same,growth inhibition,[3]; at 33.0 µM,33%
same,growth inhibition,[3]; at 100.0 µM,96% (active)
same,growth inhibition,[4]; at 1.2 µM,-3%
same,growth inhibition,[4]; at 3.7 µM,-9%
same,growth inhibition,[4]; [17],11%
same,growth inhibition,[4]; at 11.0 µM,-9%
same,growth inhibition,[4]; at 33.0 µM,29%
same,growth inhibition,[4]; [18],35%
same,growth inhibition,[4]; at 50.0 µM,64.8%
same,growth inhibition,[4]; at 100.0 µM,83% (active)
same,growth inhibition,[5]; at 1.2 µM,3%
same,growth inhibition,[5]; at 3.7 µM,5%
same,growth inhibition,[5]; [17],11%
same,growth inhibition,[5]; at 11.0 µM,13%
same,growth inhibition,[5]; at 33.0 µM,34%
same,growth inhibition,[5]; [18],25%
same,growth inhibition,[5]; at 50.0 µM,40.5%
same,growth inhibition,[5]; at 100.0 µM,83% (active)
same,growth inhibition,[6]; at 1.2 µM,2%
same,growth inhibition,[6]; at 3.7 µM,4%
same,growth inhibition,[6]; at 11.0 µM,16%
same,growth inhibition,[6]; at 33.0 µM,34%
same,growth inhibition,[6]; at 100.0 µM,92% (active)
same,growth inhibition,[7]; [17],51%
same,growth inhibition,[7]; [18],50%
same,growth inhibition,[7]; at 50.0 µM,51.1%
same,growth inhibition,[8]; at 1.2 µM,4%
same,growth inhibition,[8]; at 3.7 µM,6%
same,growth inhibition,[8]; at 11.0 µM,13%
same,growth inhibition,[8]; at 33.0 µM,33%
same,growth inhibition,[8]; at 100.0 µM,74% (active)
same,growth inhibition,[9]; [17],6%
same,growth inhibition,[9]; [18],33%
same,growth inhibition,[9]; at 50.0 µM,44.8%
same,growth inhibition,[10]; at 1.2 µM,1%
same,growth inhibition,[10]; at 3.7 µM,4%
same,growth inhibition,[10]; [17],43%
same,growth inhibition,[10]; at 11.0 µM,10%
same,growth inhibition,[10]; at 33.0 µM,30%
same,growth inhibition,[10]; [18],79% (active)
same,growth inhibition,[10]; at 50.0 µM,59.6%
same,growth inhibition,[10]; at 100.0 µM,91% (active)
same,growth inhibition,[11]; at 1.2 µM,0%
same,growth inhibition,[11]; at 3.7 µM,1%
same,growth inhibition,[11]; at 11.0 µM,8%
same,growth inhibition,[11]; at 33.0 µM,32%
same,growth inhibition,[11]; at 100.0 µM,95% (active)
same,growth inhibition,[12]; at 1.2 µM,3%
same,growth inhibition,[12]; at 3.7 µM,3%
same,growth inhibition,[12]; at 11.0 µM,12%
same,growth inhibition,[12]; at 33.0 µM,39%
same,growth inhibition,[12]; at 100.0 µM,96% (active)
same,growth inhibition,[13]; [17],4%
same,growth inhibition,[13]; [18],40%
same,growth inhibition,[13]; at 50.0 µM,66%
CC1=NN(c2cccc(Cl)c2)C(=O)C1,growth inhibition,[1]; at 1.2 µM,-33%
same,growth inhibition,[1]; at 3.7 µM,-33%
same,growth inhibition,[1]; at 11.0 µM,-22%
same,growth inhibition,[1]; at 33.0 µM,-16%
same,growth inhibition,[1]; at 100.0 µM,14%
same,growth inhibition,[2]; at 1.2 µM,-13%
same,growth inhibition,[2]; at 3.7 µM,-36%
same,growth inhibition,[2]; at 11.0 µM,-22%
same,growth inhibition,[2]; at 33.0 µM,-2%
same,growth inhibition,[2]; at 100.0 µM,28%
same,growth inhibition,[3]; at 1.2 µM,-21%
same,growth inhibition,[3]; at 3.7 µM,-44%
same,growth inhibition,[3]; at 11.0 µM,-40%
same,growth inhibition,[3]; at 33.0 µM,8%
same,growth inhibition,[3]; at 100.0 µM,63%
same,growth inhibition,[4]; at 1.2 µM,-47%
same,growth inhibition,[4]; at 3.7 µM,-54%
same,growth inhibition,[4]; [17],81% (active)
same,growth inhibition,[4]; at 11.0 µM,-61%
same,growth inhibition,[4]; at 33.0 µM,-44%
same,growth inhibition,[4]; [18],99% (active)
same,growth inhibition,[4]; at 50.0 µM,43.4%
same,growth inhibition,[4]; at 100.0 µM,28%
same,growth inhibition,[5]; at 1.2 µM,-35%
same,growth inhibition,[5]; at 3.7 µM,-27%
same,growth inhibition,[5]; [17],74% (active)
same,growth inhibition,[5]; at 11.0 µM,-5%
same,growth inhibition,[5]; at 33.0 µM,8%
same,growth inhibition,[5]; [18],100% (active)
same,growth inhibition,[5]; at 50.0 µM,56.1%
same,growth inhibition,[5]; at 100.0 µM,32%
same,growth inhibition,[6]; at 1.2 µM,-4%
same,growth inhibition,[6]; at 3.7 µM,-21%
same,growth inhibition,[6]; at 11.0 µM,-22%
same,growth inhibition,[6]; at 33.0 µM,3%
same,growth inhibition,[6]; at 100.0 µM,36%
same,growth inhibition,[7]; [17],-12%
same,growth inhibition,[7]; [18],56%
same,growth inhibition,[7]; at 50.0 µM,55.9%
same,growth inhibition,[8]; at 1.2 µM,-26%
same,growth inhibition,[8]; at 3.7 µM,-4%
same,growth inhibition,[8]; at 11.0 µM,-1%
same,growth inhibition,[8]; at 33.0 µM,-15%
same,growth inhibition,[8]; at 100.0 µM,20%
same,growth inhibition,[9]; [17],39%
same,growth inhibition,[9]; [18],62%
same,growth inhibition,[9]; at 50.0 µM,27.2%
same,growth inhibition,[10]; at 1.2 µM,-42%
same,growth inhibition,[10]; at 3.7 µM,-33%
same,growth inhibition,[10]; [17],27%
same,growth inhibition,[10]; at 11.0 µM,-32%
same,growth inhibition,[10]; at 33.0 µM,-36%
same,growth inhibition,[10]; [18],33%
same,growth inhibition,[10]; at 50.0 µM,57.1%
same,growth inhibition,[10]; at 100.0 µM,29%
same,growth inhibition,[11]; at 1.2 µM,-31%
same,growth inhibition,[11]; at 3.7 µM,-28%
same,growth inhibition,[11]; at 11.0 µM,-15%
same,growth inhibition,[11]; at 33.0 µM,8%
same,growth inhibition,[11]; at 100.0 µM,51%
same,growth inhibition,[12]; at 1.2 µM,-13%
same,growth inhibition,[12]; at 3.7 µM,-20%
same,growth inhibition,[12]; at 11.0 µM,-16%
same,growth inhibition,[12]; at 33.0 µM,2%
same,growth inhibition,[12]; at 100.0 µM,56%
same,growth inhibition,[14]; at 1.2 µM,-27%
same,growth inhibition,[14]; at 3.7 µM,-22%
same,growth inhibition,[14]; at 11.0 µM,-11%
same,growth inhibition,[14]; at 33.0 µM,4%
same,growth inhibition,[14]; at 100.0 µM,50%
same,growth inhibition,[13]; [17],73% (active)
same,growth inhibition,[13]; [18],100% (active)
same,growth inhibition,[13]; at 50.0 µM,44%
same,growth inhibition,[15]; at 1.2 µM,-47%
same,growth inhibition,[15]; at 3.7 µM,-34%
same,growth inhibition,[15]; at 11.0 µM,-22%
same,growth inhibition,[15]; at 33.0 µM,-20%
same,growth inhibition,[15]; at 100.0 µM,8%
CCC[CH2][Ge]([CH2]CCC)([CH2]CCC)[O]C(=O)C(OC)c1ccccc1 (stereo unspecified),growth inhibition,[1]; at 1.2 µM,0%
same,growth inhibition,[1]; at 3.7 µM,6%
same,growth inhibition,[1]; at 11.0 µM,25%
same,growth inhibition,[1]; at 33.0 µM,66%
same,growth inhibition,[1]; at 100.0 µM,98% (active)
same,growth inhibition,[2]; at 1.2 µM,-3%
same,growth inhibition,[2]; at 3.7 µM,-6%
same,growth inhibition,[2]; at 11.0 µM,-3%
same,growth inhibition,[2]; at 33.0 µM,30%
same,growth inhibition,[2]; at 100.0 µM,97% (active)
same,growth inhibition,[16]; at 1.2 µM,-2%
same,growth inhibition,[16]; at 3.7 µM,3%
same,growth inhibition,[16]; at 11.0 µM,6%
same,growth inhibition,[16]; at 33.0 µM,16%
same,growth inhibition,[16]; at 100.0 µM,34%
same,growth inhibition,[4]; at 1.2 µM,2%
same,growth inhibition,[4]; at 3.7 µM,8%
same,growth inhibition,[4]; [17],60%
same,growth inhibition,[4]; at 11.0 µM,-2%
same,growth inhibition,[4]; at 33.0 µM,64%
same,growth inhibition,[4]; [18],60%
same,growth inhibition,[4]; at 50.0 µM,69.9%
same,growth inhibition,[4]; at 100.0 µM,98% (active)
same,growth inhibition,[5]; at 1.2 µM,-1%
same,growth inhibition,[5]; at 3.7 µM,-1%
same,growth inhibition,[5]; [17],57%
same,growth inhibition,[5]; at 11.0 µM,7%
same,growth inhibition,[5]; at 33.0 µM,34%
same,growth inhibition,[5]; [18],57%
same,growth inhibition,[5]; at 50.0 µM,75.5% (active)
